Records with an inconclusive call do not appear. The source made the active and inactive calls. Calls come from the whole dose curve.
% is set by controls: 0 for no effect and ±100 for the full control effect; potency is the fitted concentration of half-maximal effect.

Sequence of Atrial natriuretic peptide receptor 2 (Homo sapiens) (P20594 whole entry, looked up): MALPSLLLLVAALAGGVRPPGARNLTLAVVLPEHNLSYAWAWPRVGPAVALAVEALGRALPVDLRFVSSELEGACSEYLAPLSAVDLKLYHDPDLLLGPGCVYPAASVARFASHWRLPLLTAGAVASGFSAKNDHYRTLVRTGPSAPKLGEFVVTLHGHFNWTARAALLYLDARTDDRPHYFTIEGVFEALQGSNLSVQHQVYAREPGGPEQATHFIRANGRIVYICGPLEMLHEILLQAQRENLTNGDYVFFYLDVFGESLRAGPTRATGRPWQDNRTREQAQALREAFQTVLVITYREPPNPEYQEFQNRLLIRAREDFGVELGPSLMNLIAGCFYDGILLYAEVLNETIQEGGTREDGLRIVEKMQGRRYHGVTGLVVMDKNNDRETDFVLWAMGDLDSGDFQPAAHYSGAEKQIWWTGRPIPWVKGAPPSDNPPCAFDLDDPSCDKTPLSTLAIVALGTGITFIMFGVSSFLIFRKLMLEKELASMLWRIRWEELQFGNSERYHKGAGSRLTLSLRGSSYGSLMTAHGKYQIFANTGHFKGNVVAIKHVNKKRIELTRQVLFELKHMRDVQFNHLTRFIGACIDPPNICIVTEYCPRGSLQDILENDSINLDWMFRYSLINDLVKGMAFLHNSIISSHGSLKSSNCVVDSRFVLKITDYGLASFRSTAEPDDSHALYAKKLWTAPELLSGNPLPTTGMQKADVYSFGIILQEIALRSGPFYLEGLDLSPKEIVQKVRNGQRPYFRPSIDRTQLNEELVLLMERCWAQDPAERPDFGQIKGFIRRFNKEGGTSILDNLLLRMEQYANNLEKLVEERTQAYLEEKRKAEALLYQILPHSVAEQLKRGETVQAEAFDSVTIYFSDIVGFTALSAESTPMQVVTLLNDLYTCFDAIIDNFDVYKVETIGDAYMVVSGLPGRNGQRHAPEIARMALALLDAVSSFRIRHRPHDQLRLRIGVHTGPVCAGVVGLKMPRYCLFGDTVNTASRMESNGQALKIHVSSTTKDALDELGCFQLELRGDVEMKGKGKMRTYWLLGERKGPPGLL

The assay addresses Atrial natriuretic peptide receptor 2 (Homo sapiens) (UniProt P20594). Put plainly: Natriuretic polypeptide receptor (hNpr2) antagonism - Pilot subtype selectivity assay (AID 1347050). Particulars: NPR2-expressing cells, cGMP antagonist-mode read-out; series mostly up to 38.3 µM; activity change, negative = inhibition: at the top concentration. The protocol: F. Fan, B. F. Binkowski, B. L. Butler, P. F. Stecha, M. K. Lewis, K. V. Wood, Novel genetically encoded biosensors using firefly luciferase. ACS Chem Biol 3, 346-351 (2008).
PROTOCOL TABLE (as described by Inglese J, Shamu CE and Guy RK. 2007)
SEQUENCE No. (e.g., 1, 2, 3, etc.); […] (e.g., Cells, Incubation, Reagent, etc.); VALUE and DESCRIPTION.
1. Cells. Seed 1500 HEK293 cGMP-sensor cells expressing hNpr2 per well in 4uL into Greiner 1536-well white/solid bottom high base, TC plates.
2. Incubation. Incubate plated cells at 37C in 5% CO2, 95% RH overnight.
3. Reagent. Add 1uL per well GloSensor reagent from Promega (2% final concentration) or CO2 independent media vehicle control to respective columns of Greiner 1536-well plates.
4. Incubation. Incubate plated cells at ambient temperature for 2 h., protect from light.
5. Compounds. Library compounds and DMSO vehicle control added at 23nL per well, transferred by Pin Tool.
6. Incubation. Incubate plated cells for 30 min. at ambient temperature, protect from light.
7. Detector. GloSensor baseline pre-read luminescence measured using CCD-based camera (Viewlux).
8. Compound. Add 1uL of hNppC peptide to 1 nM final concentration to stimulate hNpr2 or CO2 independent media as vehicle control.
9. Incubation. Incubate treated cells at ambient temperature for 20 min., protect from light.
10. Detector. GloSensor post-hNppC luminescence measured using CCD-based camera (Viewlux).
NOTES (numbers refer to Sequence numbers above)
1. HEK293 cells expressing hNpr2 and GIP/pGS-40F were grown to 85-95% confluence (48-72 h) in T175 culture flasks (CO2 independent media supplemented with 10% FBS, 1% Pen/Strep antibiotics, and 1 ug/mL puromycin). Trypsinize and harvest cells from T175 culture flasks and filter through 40 um cell strainer. Cells counted with Invitrogen Countess (30,000,000 - 50,000,000 cells/flask). Cells diluted to a final concentration of 375 cells/uL in CO2 independent media and a Millipore multidrop used to dispense 1500 cells per well (4uL/well) into 9 x1536-well Greiner White/Solid bottom, high base tissue-culture treated (TC) plates and one Aurora 1536-well Black/Clear bottom, low base, TC plate (for visual inspection of cell health throughout the duration of the assay).
2. Cells incubated for 24 h. at 37C in 95% RH incubator with metal lid having gas-exchange holes.
3. Prepare GloSensor Reagent (Promega): Reconstitute GloSensor luciferase substrate by adding 8.2mL Hepes buffer to 250mg substrate, mix well, protect from light and stored at -80C. Prepare a fresh 12% GloSensor solution in CO2 independent supplemented plating media (see above). Mix well and store at ambient temperature, protected from light. 1uL 12% GloSensor Luciferase Reagent added (2% final concentration) to respective columns of 9 x 1536-well Greiner plate with BioRaptr, 1uL CO2 independent plating media added to respective columns as vehicle control with BioRaptr.
4. Cells incubated for 2 h. at ambient temperature, protected from light with metal lid having gas-exchange holes.
5. 23nL of LOPAC1280 library compounds (7 plates) or DMSO vehicle control transferred to 9 Greiner white/solid bottom high base, TC plates in 7 interplate 1:5 titrations (see Yasgar, A. et al. 2008) with Pintool. Two of the 9 plates are DMSO-only in compound field at beginning and end of compound library-treated plates.
6. Cells incubated for 30-50 min. at ambient temperature protected from light with metal lid having gas-exchange holes.
7. Read cellular baseline GloSensor luminescence in presence of test library compounds on the ViewLux [Exposure = 10 s.; Gain = High; Speed = Slow; and Binning = 2X.]
8. hNppC peptide agonist solution prepared at 1 mM (in H2O) stock concentration. From this a working dilution was prepared at 6 nM in CO2 Independent media. […]
As to `O=C(O)c1cc(=O)c2c(Cl)cc(Cl)cc2[nH]1`, the “activity change, negative = inhibition” value is 4.36% (inactive).

In the case of `O=C1NC(=O)/C(=C/c2ccc3nccnc3c2)S1`, the “activity change, negative = inhibition” value is 23.3% (inactive). As for `N#C/C(=C\c1ccc(O)c(O)c1)C(=O)c1ccc(O)c(O)c1`, the “activity change, negative = inhibition” value was 5.72% (inactive). Still for that read-out and setting: the same measure for `CCCCCCCCCCCCCCCCCCNC(=O)OCC(COP(=O)([O-])OCC[n+]1ccsc1)OC` (stereo not given): 8.05% (inactive); for `CCCCCCCCCCCCCCCC(=O)NCC(COP(=O)([O-])OCC[N+](C)(C)C)OCC` (stereo not given): -19.8% (inactive); for `CC(N)C(=O)OC(C)(C)Cc1ccc(Cl)cc1` (stereo not given): -17.8% (inactive). Consider `O=C(O)CC1CC(c2ccccc2)=NO1` (stereo not given), for which the “activity change, negative = inhibition” value was 20.3% (inactive). With `Clc1ccc(N2CCN(Cc3c[nH]c4ncccc34)CC2)cc1`, the “activity change, negative = inhibition” value is -11.4% (inactive). `CN1CCc2cc(O)c(O)cc2C(c2ccccc2)C1` (stereo not given): the “activity change, negative = inhibition” value is 0.606% (inactive). Still for that read-out and setting: the same measure for `CC1OC1P(=O)(O)O` (stereo not given): -1.73% (inactive); for `NC(N)=NC(=O)c1nc(Cl)c(N2CCCCCC2)nc1N`: -22.7% (inactive).

With `O=C(Nc1ccccc1)c1cc([N+](=O)[O-])ccc1Cl`, the “activity change, negative = inhibition” value was 0.684% (inactive). Same read-out and setting: next, `CC(C)Cc1ccc([C@H](C)C(=O)O)cc1`: 1.61% (inactive); `O=[N+]([O-])c1ccc(CSc2ncnc3c2ncn3[C@@H]2O[C@H](CO)[C@@H](O)[C@H]2O)cc1`: 6.75% (inactive).

As for `Cn1ncc(S(=O)(=O)Cc2ccccc2)c(Br)c1=O`, the Potency was 11.7 µM (active). As to `N#C/C(=C\c1ccc(O)c(O)c1)C(=O)NCCCc1ccccc1`, the “activity change, negative = inhibition” value is 6% (inactive). Still for that read-out and setting: next, `CCCCC/C=C\CC(O)/C=C/c1cccc(CC(O)CCCCO)n1` (stereo not given): -21.6% (inactive); `CN1CCC[C@H]1c1cccnc1`: 1.96% (inactive). Regarding `CCN(CC)c1ncnc2c1ncn2[C@@H]1O[C@H](COP(=O)(O)OP(=O)(O)C(Br)(Br)P(=O)(O)O)[C@@H](O)[C@H]1O`, the “activity change, negative = inhibition” value was 3.18% (inactive). Still for that read-out and setting: next, `O=C(O)[C@@H]1C[C@H](C(=O)O)N1`: 2.52% (inactive). For the compound `CCOC(=O)N1CCN(/[N+]([O-])=N/Oc2ccc([N+](=O)[O-])cc2[N+](=O)[O-])CC1`, the Potency is 10.4 µM (active). For `CO/N=C(\C(=O)N[C@@H]1C(=O)N2C(C(=O)O)=C(COC(C)=O)CS[C@H]12)c1csc(N)n1`, the “activity change, negative = inhibition” value was -0.821% (inactive).

On to `O=P(O)(O)C(Cl)(Cl)P(=O)(O)O`, for which the “activity change, negative = inhibition” value is 1.44% (inactive). The same measure, in the same setting: the same measure for `COc1cc(SC)ccc1C(=O)N1CCC(Cc2ccccc2)CC1`: 17% (inactive); for `N.N.O=C(O)C1(C(=O)O)CCC1.[Pt]`: -5.21% (inactive).

Turning to `CC(C)ON([C@@H](C(=O)NO)C(C)C)S(=O)(=O)c1ccc(-c2ccccc2)cc1`, the “activity change, negative = inhibition” value was 9.3% (inactive). Still for that read-out and setting: next, `NC(=O)C(=O)O`: 15.1% (inactive).

On to `CN1CC(=O)N/C1=N/C(=O)Nc1cccc(Cl)c1`, for which the “activity change, negative = inhibition” value is 11% (inactive). `Nc1nc(SCc2ccc([N+](=O)[O-])cc2)c2ncn([C@@H]3O[C@H](CO)[C@@H](O)[C@H]3O)c2n1`: the “activity change, negative = inhibition” value is 10.4% (inactive). On the same count and under the same terms, next, `COc1ccc2c(c1)CCC1C2CC[C@@]2(C)C1CC[C@@H]2NCCCCCCN1C(=O)CCC1=O` (stereo not given in full): 17.5% (inactive). Same read-out and setting: the same measure for `CC1(C)CCC=[N+]1[O-]`: -2.33% (inactive). Same read-out and setting: next, `Cc1ccc(C(=O)O[C@H](C(=O)O)[C@@H](OC(=O)c2ccc(C)cc2)C(=O)O)cc1` (tested in a mixture with another compound): -4.62% (inactive). For the compound `Nc1nc(Cl)nc2c1ncn2[C@@H]1O[C@H](CO)[C@@H](O)[C@H]1O`, the “activity change, negative = inhibition” value was 27.4% (inactive). With `CNC(=O)[C@H]1O[C@@H](n2cnc3c(NCc4ccc(N)cc4)ncnc32)[C@H](O)[C@@H]1O`, the “activity change, negative = inhibition” value was 8.57% (inactive). Turning to `O=[N+]([O-])c1ccc2c(c1)S(=O)(=O)C=C2`, the Potency was 5.85 µM (active). As for `C[N+](C)(C)CC(=O)[O-]`, the “activity change, negative = inhibition” value was 0.653% (inactive).

Turning to `CN(C)C(N)=NCCC[C@H](N)C(=O)O`, the “activity change, negative = inhibition” value was 8.62% (inactive). Still for that read-out and setting: next, `O=c1[nH]c2cc([N+](=O)[O-])c([N+](=O)[O-])cc2[nH]c1=O`: 1.63% (inactive); `c1cnc2c(c1)ccc1cccnc12`: -0.541% (inactive); `Cc1cc(NC2CCCCC2)nc(-n2nc(C)cc2C)n1`: 15.4% (inactive).
